Source: PubChem
The full list was thinned out, with hits kept by preference.
TTR transcr act: TTR transcription activators in neuroblastoma reporter cells, primary screen, cell-based, luminescence, SH-SY5Y, TTR promoter Gaussia luciferase. activation, % at 16.7 µM. 100% = recombinant luciferase protein wells. 92,000 tested, 1.3% active;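 active = activation above the mean of all tested compounds plus 3 SD, cut at about 9.5% in these data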;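 also: cells exposed to compounds for one day before reading; 0% = median of all test compound wells on the plate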
TTR inh HuH7: TTR promoter reporter inhibitors in hepatoma cells, counter-screen for TTR transcription activator project, cell-based, luminescence, HuH7 hepatoma; shares compounds with TTR transcr act; HuH7 TTR promoter-Gaussia luciferase reporter; inhibition, % at 16.7 µM; 1,100 tested, 4% active; AID 1117279, 2014;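 active = average inhibition above the solvent-only control wells' mean plus 3 SD, cut at about 15% in these data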;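 also: 0% = cells with DMSO only and 100% = cells with inhibitor control FD; inhibitors lower well luminescence so higher value means more inhibition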
TTR up confirm: TTR transcription activators, retest, confirmation, cell-based, luminescence, SH-SY5Y, triplicate; shares compounds with TTR transcr act; SHSY5Y TTR promoter Gaussia luciferase; 100% = purified Lucia enzyme wells, no cells; activation, % at 16.7 µM; 1,100 tested, under 10 active; AID 1117280, 2014;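 active = mean activation above a set limit taken from the earlier primary screen, cut at about 11% in these data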;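 also: 0% = DMSO-treated cells and 100% = recombinant Lucia luciferase without cells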
The depositor's hits bear a star; ! = repeats disagree.

For CN(CC(=O)N1CCCCCC1)S(=O)(=O)c1ccc(Br)cc1 the results were TTR transcr act 20*, TTR inh HuH7 -18 and TTR up confirm 0.
`Cc1ccc2c(Cl)cc(Cl)c(OCC(=O)NC(=O)NCc3ccco3)c2n1` gave TTR transcr act -2.
`C#CCN(C(=O)C1CCC(=O)N(CCc2cccc(F)c2)C1)C1CCCCC1` (stereo not drawn) gave TTR transcr act 4.
For Cc1cccc(NC(=O)CN(CC2CCCO2)C(=O)c2oc3ccc(F)cc3c2C)c1C (stereo not drawn) the results were TTR transcr act 7.
CN(CC(=O)NC(=O)Nc1ccccc1F)Cc1ccccc1F was read as TTR transcr act -1.
For CC(=O)c1ccccc1C(=O)N1CCCC(CCC(=O)N2CCN(c3ccccn3)CC2)C1 (stereo not drawn) the results were TTR transcr act -1.
For CC(=O)Nc1sc2c(c1-c1nc3ccccc3s1)CCN(C(C)C)CC2 the results were TTR transcr act 3.
For CCCc1cc(=O)[nH]c(Nc2ccc(O)cc2)n1 the results were TTR transcr act 19*, TTR inh HuH7 0 and TTR up confirm 1.
Screening CN1CCN(C(=O)c2ccc(Cl)c(S(=O)(=O)N3CCCCC3)c2)CC1 returned TTR transcr act 3.
Screening COc1ccc2cc3c(N)nn(C(=O)c4ccc(Cl)c([N+](=O)[O-])c4)c3nc2c1 returned TTR transcr act -1.
Screening NC(=NCCc1ccc(Cl)cc1)NS(=O)(=O)c1ccccc1 returned TTR transcr act 8.
`CCn1ncc([N+](=O)[O-])c1C(=O)N1CCc2ccccc2C1` gave TTR transcr act 4.
For NC(=O)C1CCN(c2nc(-c3ccc(N)cc3)cs2)CC1 the results were TTR transcr act 1.
For CC(C)C[C@H]1CNC(=S)N1C[C@H]1CCCN1C[C@H](CC(C)C)N1C[C@H](Cc2ccc(O)cc2)N(CCc2ccccc2)C1=S the results were TTR transcr act -3.
`COc1ccc(-c2c(C(=O)c3ccccc3)[nH]c(N)c2C(=O)NC2CC2)cc1OC` gave TTR transcr act 5.
For Cn1nc(C(=O)N2CCc3ccccc32)c2ccccc2c1=O the results were TTR transcr act -1.
Cc1cccc(N2CCN(C(=O)N3CCOCC3)CC2)c1C was read as TTR transcr act 1.
`CCOC(=O)[C@@]12CCCC=C1N(CCc1ccc(Cl)cc1)C(=O)[C@H]2CC(=O)NCc1cccc2ccccc12` gave TTR transcr act -1.
For COc1ccc(CNC(=O)O[C@H]2CC[C@@]34CCCN3C(=O)CCC[C@H]4[C@H]2C)cc1 the results were TTR transcr act -2.
`O=C(C1CC1)N1CCN=C1SCc1cccc(F)c1` gave TTR transcr act 0.
`CCCc1nnc(-c2ccc(OC)cc2)o1` gave TTR transcr act 12*, TTR inh HuH7 -1 and TTR up confirm -1.
`Cc1ccc(N2C(=O)CC(Cn3nc(C)cc3C)C2=O)cc1` (stereo not drawn) gave TTR transcr act -1.
Screening CCOC(=O)N1CCN(c2cc(=O)n(-c3ccccc3C)c(=O)[nH]2)CC1 returned TTR transcr act -1.
Screening COc1ccc(N2C(=O)C3C4C=CC(C4)C3C2=O)nn1 (stereo not drawn) returned TTR transcr act 1.
`COc1ccc(N(CC(=O)Nc2c(C)n(C)n(-c3ccccc3)c2=O)S(=O)(=O)c2ccccc2)cc1OC` gave TTR transcr act 12*, TTR inh HuH7 -4 and TTR up confirm 1.
For CC(O)CCC(=O)NNC1CC(=O)N(c2ccccc2)C1=O (stereo not drawn) the results were TTR transcr act 3.
`O=C(NC(c1ccc(-c2ccccc2)cc1)c1cnccn1)C1CCN(CCOc2ccc(F)cc2)CC1` (stereo not drawn) gave TTR transcr act -4.
For C=CCN(C(=O)[C@@H](CCCC)[C@@H](O)c1ccc(C(C)=O)cc1)c1ccccc1 the results were TTR transcr act 4.
For COc1ccc(C(=O)NCc2nnc(SCC(=O)Nc3ccc4c(c3)OCO4)o2)cc1 the results were TTR transcr act 3.
`CCc1ccc(-c2cc3c(=O)n(CC(=O)NCCN4CCCCC4C)nc(C)n3n2)cc1` (stereo not drawn) gave TTR transcr act 5.
Cc1cccc(NS(=O)(=O)c2cc(C(=O)N3CCCC3)ccc2Cl)c1 was read as TTR transcr act 10*, TTR inh HuH7 -10 and TTR up confirm 0.
`CN(C)C(=O)C[C@@H]1C=C[C@@H](NC(=O)C2CCC2)[C@@H](CO)O1` gave TTR transcr act -1.
C#CCNC(=O)C[C@@H]1C[C@]2(C(=O)OCC)CCC3=C2N(CCC3)C1=O was read as TTR transcr act -2.
For NC(=O)CC(NC(=O)Cc1ccc(Cl)cc1)c1ccc(NC2CCCCCC2)c([N+](=O)[O-])c1 (stereo not drawn) the results were TTR transcr act -2.
For O=C(NN1C(=O)C2C3C=CC(C3)C2C1=O)c1ccccc1 (stereo not drawn) the results were TTR transcr act 0.
`Cc1nnc(NC(=O)C2CCN(S(=O)(=O)c3ccc(Cl)cc3)CC2)s1` gave TTR transcr act 2.
COCCCNC(=O)/C=C/[C@H]1O[C@@H](n2cnc3c(NC(=O)c4ccccc4)ncnc32)[C@H](O)[C@@H]1O was read as TTR transcr act 3.
`COc1ccc2c3c1OC1CC(O)C=CC31CCN(C)C2` (stereo not drawn) gave TTR transcr act 12*, TTR inh HuH7 -10 and TTR up confirm 0.
`COc1ccc(-n2cc(-c3ccc(OC(F)F)cc3)[n+]3c2CCCCC3)cc1` gave TTR transcr act -1.
Screening CN(C)c1ccc(C(C(=O)NC2CCCCC2)N(Cc2ccco2)C(=O)c2snc(C(N)=O)c2N)cc1 (stereo not drawn) returned TTR transcr act 11*, TTR inh HuH7 7 and TTR up confirm -1.
COc1ccc2c(c1C(=O)/C=C/c1ccccc1)OC(C)(C)C=C2 was read as TTR transcr act 0.
Screening COc1ccc(Nc2nc(-c3ccccc3)nc3ccccc23)cc1S(=O)(=O)N1CCOCC1 returned TTR transcr act -4.
For O=C(NCCNc1nccc(C(F)(F)F)n1)c1cccc(C(F)(F)F)c1 the results were TTR transcr act -2.
COc1ccc(-n2cc(COC(=O)NCCc3ccccc3)nn2)cc1 was read as TTR transcr act 11*, TTR inh HuH7 -8 and TTR up confirm -1.
`Cc1onc(-c2ccccc2)c1C(=O)Nc1cccc(S(=O)(=O)N2CCCCC2)c1` gave TTR transcr act 1.
For O=C1NC(=O)N(Cc2ccccc2)CC1Br (stereo not drawn) the results were TTR transcr act 0.
For CCC(C)Sc1ccc([C@H]2N[C@@](CC(C)C)(C(=O)OC)[C@H]3C(=O)N(CC)C(=O)[C@@H]23)cc1 (stereo partly drawn) the results were TTR transcr act 3.
C/C(=N/NC(=O)c1cccs1)c1cccs1 was read as TTR transcr act 1.
Screening CCOC(=O)[C@H]1[C@H]2COc3ccc(Cl)cc3[C@@H]2N2C(=O)c3ccc(C)cc3NC(=O)[C@@]12C returned TTR transcr act 13*, TTR inh HuH7 -10 and TTR up confirm -1.
